# Gal4-VP16 FLuc – Gal4-VP16 reporter inhibition counter-screen; Drosophila S2 Gal4-VP16 UAS-luciferase, luminescence, 20 h; Potency, µM (series often up to 53.6 µM), for the others: top-dose activity, negative = inhibition, usual class: inhibitors; 3.5% of 310,000 active; AID 2546;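 further: Gal4-VP16 expression switched on by copper sulfate through the metallothionein promoter; potency means the concentration at half of the fitted maximal effect; nearly all actives have a fitted effect of over 50% in size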
# FBPA coupling cs – counter-screen for Giardia aldolase inhibitors: coupling enzyme system; activity change, negative = inhibition, % at 58.2 µM, hits read low; 0.67% of 290,000 active; coupling enzyme system counterscreen, AmpLite Red fluorescence; AID 2472; in the data active means activity change below about -30%
#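 Compounds tested against the coupling enzymes alone at 57.5 uM final; readout was AmpLite Red fluorescence (525/598 nm) after 20 min at RT.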
# RORgamma inh – inhibitors of mouse ROR gamma transcriptional activity; Drosophila S2 Gal4-RORgamma UAS-luciferase reporter, 20 h; AID 2551; 5.4% of 310,000 active; Potency, µM (top dose mostly 53.6 µM), without a hit: at the highest dose activity change, negative = inhibition, hits mostly inhibitors; P51450; further: potency means the concentration at half of the fitted maximal effect; nearly all actives have a fitted effect of over 60% in size
#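 Drosophila S2 cells stably expressing Gal4-DBD/mouse RORγ fusion under metallothionein promoter plus UAS-luciferase; compound 1 h, then 700 uM CuSO4 induction for 20 h at ambient temperature; inhibition read as reduced luminescence.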
# ELG1 DNA repair – inhibitors of ELG1-dependent DNA repair in HEK293T cells; 2.3% of 330,000 active; Potency, µM (series often up to 46.1 µM), for inactives: at the top dose activity change, negative = inhibition, most hits filed as inhibitors; HEK293T ELG1-luciferase reporter, luminescence, 16 h; DNA damage induced by 5-fluorouridine; further: potency means the concentration at half of the fitted maximal effect; nearly all actives have a fitted effect of over 55% in size
#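 Luminescence from the luciferase reporter, measured 30 min after ONE-Glo reagent at room temperature, was the read-out. Beforehand, 2,000 cells per well were exposed for 16 hr at 37 °C to 5-fluorouridine together with compound or vehicle.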
# TSHR antagonist – human thyrotropin receptor antagonism; activity change, negative = inhibition, % at 11.5 µM; 0.2% of 330,000 active; P16473; TSHR-expressing cells, TSH-stimulated cAMP HTRF, 2 h; active compounds read low;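 active means activity change below a set negative limit, meaning inhibition stronger than a set level, cut at about -70% in these data; inconclusive means activity change between two set negative limits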
#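 Cell-based HTRF cAMP assay; TSHR cells + compound, TSH EC80 (4nM final), 2 h, 37 deg C. Lysis with anti-cAMP cryptate and cAMP-d2, 30 min RT, read 665/620 nm.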
# * hit, by the source's call; ? = inconclusive; nt = no result given; ! = not confirmed by another sample; [ ] = dose if it differs, or a comment. Hits are enriched below; roughly 8% of the tested compounds scored in any of these assays. Unless noted, the call rests on the fitted dose curve; in most records, active means well fitted curve in the direction sought with a large enough effect; inconclusive means small, poorly fitted or top-dose-only effect, or another doubt; inactive means no such curve, though single readings can be large; an effect the other way counts as inactive or inconclusive. On the % scale 0 is the no-effect control and ±100 the full control effect.
SMILES,Gal4-VP16 FLuc,FBPA coupling cs,RORgamma inh,ELG1 DNA repair,TSHR antagonist
CCOC(=O)CBr,-15%,nt,-45%,nt,nt
COC(=O)[C@H]1C[C@@H]1[C@H](NP(=O)(c1ccccc1)c1ccccc1)c1ccccc1,0%,0,23%,13%,0
CCC(=O)c1ccc(OCC(=O)N2CCN(CC(=O)Nc3ccccc3C(F)(F)F)CC2)cc1,nt,nt,nt,16µM*,-12
CC(C)(C)c1ccc(C(=O)NC(=S)Nn2cnnc2)cc1,?,0,14µM*,?,5
CC1CCCC(C)N1c1nnc(NC(=O)Cn2c(=O)oc3ccccc32)s1 (stereo not given),14µM*,1,?,6%,4
NNC(=O)c1ccc(O)cc1,nt,nt,nt,28%,5
COC(=O)C1(C)C=C2C(=C(C)C(=O)C2C)CN1 (stereo not given),-7%,-6,-9%,nt,nt
C[N+](=O)[O-],0%,nt,-13%,nt,nt
CCOC(=O)c1c(/N=C/C2C(=O)NC(=S)NC2=O)sc(C)c1C,-8%,-10,-10%,3%,17
CN(C)c1ccc(C=C(C#N)C#N)cc1,1%,-1,21%,12%,-15
COc1ccc(OC)c(N2C(=O)NC(=O)/C(=C\c3ccc([N+](=O)[O-])s3)C2=O)c1,?,-20,6.3µM*,0%,-13
Cc1ccc2c(Cl)cc(Cl)c(OCC(=O)N(C(C)C)C(C)C)c2n1,1%,0,6.3µM*,26µM*,-8
O=C(N[C@@H]1CN2CCC1CC2)c1cc(Cl)cc2[nH]cnc12,3%,-2,-2%,nt,nt
CC(C)C[C@H]1C(=O)N2CCCC2[C@]2(O)O[C@](NC(=O)[C@@H]3C=C4c5cccc6[nH]c(Br)c(c56)C[C@H]4N(C)C3)(C(C)C)C(=O)N12 (stereo not given in full),?,nt,26%[10 µM],nt,nt
CC(C)CCNC(=O)c1c(N)n(CC2CCCO2)c2nc3ccccc3nc12 (stereo not given),0%,-42*,14%,?,-5
CC1CC2CCC(O2)C(C)C(=O)OC(C)CC2CCC(O2)C(C)C(=O)OC(C)CC2CCC(O2)C(C)C(=O)OC(C)CC2CCC(O2)C(C)C(=O)O1 (stereo not given),0.5µM*,0,0.11µM*,nt,nt
O=C(N/N=C/c1cc(Br)c(Br)s1)c1ccncc1,1µM*,2,0.56µM*,?,2
O=C1NC(=O)C(=O)C(=O)N1,5%,-60*,14%,nt,nt
C[C@]12CC[C@H]3[C@@H](CC[C@]4(O)C[C@@H](O)CC[C@]34C=O)[C@@]1(O)CC[C@@H]2C1=CC(=O)OC1,nt,nt,nt,?,-72*
C[C@]12Cc3cn4c(nc3C=C1CCC1C2CC[C@@]2(C)[C@H]1CC[C@@]2(O)C#N)nc1ccccc14 (stereo not given in full),nt,nt,nt,nt,-27
CC(C)[C@]1(NC(=O)[C@@H]2C=C3c4cccc5[nH]cc(c45)C[C@H]3N(C)C2)O[C@@]2(O)C3CCCN3C(=O)[C@H](Cc3ccccc3)N2C1=O (stereo not given in full),-6%,-32*,16%,nt,nt
CCOP(=S)(OCC)O/N=C(\C#N)c1ccccc1Cl,-2%,0,-14%,nt,nt
O=C1OC(c2cc(I)c(O)c(I)c2)(c2cc(I)c(O)c(I)c2)c2ccccc21,?,3,-17%,nt,nt
O=[N+]([O-])c1ccc2nc(CCCc3nc4ccc([N+](=O)[O-])cc4[nH]3)[nH]c2c1,-2%,-1,?,12%,2
CNC(=S)NC1CC2CCCC(C1)N2CC(C)C (stereo not given),5%,0,-10%,1%,4
SMILES,Gal4-VP16 FLuc,FBPA coupling cs,RORgamma inh,ELG1 DNA repair,TSHR antagonist
O=C(/C=C\c1ccc(Cl)cc1)N[C@@]12CCC(=O)[C@@H]3Oc4c(O)ccc5c4[C@@]31CCN(CC1CC1)[C@@H]2C5,-26%,2,-6%,nt,nt
O=c1[nH]c(=S)[nH]c(O)c1N=Nc1ccc(-c2ccccc2)cc1[N+](=O)[O-],18µM*,4,?,-4%,-10
Fc1ccc(C(OCCN2CCN(CCCc3ccccc3)CC2)c2ccc(F)cc2)cc1,32µM*!,0,28µM*!,nt,-8
O=C(Nc1ccc(Cl)cc1)Nc1ccc(Cl)c(Cl)c1,?,nt,43%[10 µM],?,-74*
O=C1OC(=O)C2C1[C@@H]1CC[C@H]2O1 (stereo not given in full),-17%,2,-2%,?,-5
COCc1cc(C)c(C#N)c(=S)[nH]1,?,-3,4µM*,9%,-1
CCCCOC(C)=O,5%,nt,3%,nt,nt
CCOC(=O)c1cc(C)sc1/N=C/C1C(=O)NC(=S)NC1=O,4%,-3,16µM*,9%,-2
